# Bioassay records deposited in PubChem BioAssay by several laboratories.
# Most compounds without a hit are left out; they make up all but 1.9% or so of the library.
# MLLE-PAM2 inh – inhibitors of microRNA-mediated deadenylation, human PABP1 MLLE binding | actives 0.36% (n = 360,000) | GST-MLLE / FITC-PAM2 fluorescence polarization | P11940 | AID 588489 | inhibition, % at 20 µM; in the data active = inhibition above about 35%, passing the limit was not always enough;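 note: plate controls were DMSO wells with GST-MLLE for no effect and wells lacking GST-MLLE protein for full effect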
# Target sequence (P11940 whole entry, looked up): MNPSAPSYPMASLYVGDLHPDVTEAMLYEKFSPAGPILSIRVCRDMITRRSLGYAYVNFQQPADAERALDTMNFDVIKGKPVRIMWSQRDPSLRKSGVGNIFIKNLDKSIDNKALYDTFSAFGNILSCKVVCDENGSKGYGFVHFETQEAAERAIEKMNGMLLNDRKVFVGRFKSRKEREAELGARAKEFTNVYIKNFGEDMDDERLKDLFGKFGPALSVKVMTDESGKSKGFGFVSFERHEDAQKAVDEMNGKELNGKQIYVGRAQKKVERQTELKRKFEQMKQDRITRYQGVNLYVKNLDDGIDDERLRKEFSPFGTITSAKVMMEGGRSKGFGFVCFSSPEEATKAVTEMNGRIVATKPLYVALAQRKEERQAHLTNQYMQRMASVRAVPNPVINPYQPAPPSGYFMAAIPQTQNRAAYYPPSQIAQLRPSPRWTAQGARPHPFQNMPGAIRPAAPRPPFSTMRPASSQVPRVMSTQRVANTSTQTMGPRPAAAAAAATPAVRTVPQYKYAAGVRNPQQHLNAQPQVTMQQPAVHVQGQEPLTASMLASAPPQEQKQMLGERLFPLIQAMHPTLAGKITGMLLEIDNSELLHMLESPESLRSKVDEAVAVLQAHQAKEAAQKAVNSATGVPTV
# eIF4H inh – inhibitors of RNA binding by human eIF4H; inhibition, % at 35 µM; AID 2012; Q15056; actives 0.94% (n = 290,000); eIF4H fluorescence polarization binding assay;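 note: calls also rest on retests at 20 µM and on dose response follow-up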
# PERK inhibitor – inhibitors of human PERK kinase | Q9NZJ5 | CHO PERK-DD fusion, SEAP luminescence translation reporter | inhibition, % at 5.6 µM | actives 0.17% (n = 220,000) | AID 1416;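 active = inhibition above the mean inhibition of all tested compounds plus 3 SD, set separately per screening campaign, cut at about 2.9% in these data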;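 note: PERK kinase domain activated by AP20187 dimerizer at 100 nM; 0% = DMSO with dimerizer and 100% = rapamycin at 8.4 µM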
# GRK2 aptamer HTS – blocks RNA aptamer binding to human GRK2; P25098; actives 0.59% (n = 330,000); bead flow cytometry, FAM-aptamer displacement from GRK2; inhibition of aptamer binding, % at 10 µM;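 active = inhibition of aptamer binding above 40%, roughly 3 SD of noise, on plates passing a quality check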;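 note: median bead fluorescence of bound FAM aptamer so fluorescent compounds give negative values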
# PABP polyA inh – PABP-poly(A) binding inhibition. P11940. PABP-poly(A) RNA binding, fluorescence polarization. inhibition, % at 35 µM. actives 1% (n = 290,000). AID 2014;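 note: calls also rest on retests at 20 µM and on dose response follow-up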
# GRK2 inh confirm – human GRK2 inhibition confirmation, cherry pick 1 | aptamer displacement, % at 10 µM | shares compounds with GRK2 aptamer HTS | actives 4% (n = 2,000) | bead-bound GRK2, FAM-aptamer displacement, flow cytometry | AID 504451;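 active = aptamer displacement above 40%, near three times the noise of non-fluorescent compounds, on plates passing quality checks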;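 note: negative values mostly reflect intrinsic compound fluorescence rather than true enhancement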
# Aptamer quench 1 – counter-screen for GRK2 aptamer inhibitors: fluorescent aptamer quenchers | shares compounds with GRK2 aptamer HTS | Fluorescent RNA aptamer beads, quenching, flow cytometry; hits give high values | fluorescence change (kMESF span), kMESF (no concentration beside the values) | 110 tested, under 10 active | AID 504521;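 active = compounds whose bead fluorescence drops by more than 37 kMESF across the dose range, marking them as dye quenchers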
# FAM quench CP1 – quenches fluorescent RNA aptamer, GRK2 hit artifact | 2,000 tested, under 10 active | Carboxyfluorescein RNA aptamer on beads, flow cytometry quenching; hits give low values | shares compounds with GRK2 aptamer HTS | fluorescence response (% of DMSO), % at 10 µM;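 active = compounds that quench the bead-bound fluorescent RNA probe, cutting fluorescence to under half of the solvent control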;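 note: counterscreen run without GRK2 so only probe quenching by compound is measured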
# GRK2 CP2 – confirmation of human GRK2 inhibitors binding RNA aptamer site; shares compounds with GRK2 aptamer HTS; bead-bound GRK2, FAM-aptamer displacement, flow cytometry; inhibition of aptamer binding, % at 10 µM; 360 tested, under 10 active; AID 504782;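 active = inhibition of aptamer binding above 40%, about triple the noise seen with nonglowing compounds, on plates passing quality control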;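 note: negative values mostly come from compounds that fluoresce themselves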
# FAM quench CP2 – aptamer fluorescence quenching in GRK2 counter-screen | shares compounds with GRK2 aptamer HTS | carboxyfluorescein RNA aptamer beads, flow cytometry quenching; hits give low values | fluorescence response vs DMSO, % at 10 µM | 360 tested, under 10 active | AID 588494;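 active = response vs DMSO under 50%, meaning signal dropped by over half, treated as fluorescence quencher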;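 note: labelled aptamer on streptavidin beads without GRK2 as a quench counter-screen; 100% = bead fluorescence of DMSO wells and lower means quenching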
# An asterisk follows results filed as active; ? = inconclusive; · = no result given. Unless noted, the rule behind the calls is not given here.
SMILES,MLLE-PAM2 inh,eIF4H inh,PERK inhibitor,GRK2 aptamer HTS,PABP polyA inh,GRK2 inh confirm,FAM quench CP1,others
OC[C@@H](O)[C@H](O)C(/C=N/Nc1ccccc1)=N\Nc1ccccc1,18,-7,0,40,-9,0,96,
O=C(CCCCCN1C(=O)[C@@H]2Cc3ccccc3CN2C1=O)Nc1cccc(F)c1,2,·,·,0,·,3,96,
NC(=O)Cc1ccc(C(=O)c2ccccc2F)s1,6,3,0,27,-12,2,96,
CC(=O)N(CCc1ccccc1C)Cc1cc2ccc(C)cc2[nH]c1=O,-16,-10,·,61*,4,-1,104,
COc1ccccc1N1CCN(Cc2nc3ccccc3c(=O)n2CC(C)=O)CC1,6,-2,-1,0,-2,·,·,GRK2 CP2=16;FAM quench CP2=?
O=S(=O)(Nc1nc2cc3c(cc2nc1Cl)OCCO3)c1ccccc1,13,12,0,48*,-4,1,100,
S=C(NCCc1ccccc1)N1CCc2ccccc2C1,-144,5,1,95*,-8,-8,100,
CCN(CC(=O)Nc1ccccc1OC)C(=O)c1ccc(NS(=O)(=O)c2ccc(C(C)=O)cc2)cc1,2,-6,·,3,1,·,·,
CC1(C)CC(=O)/C(=C(\O)c2ccccc2)C(=NCCO)C1,17,-13,2,1,-6,·,·,
CC1(C(=O)NNC(=O)c2cccc([N+](=O)[O-])c2)CC1(Br)Br (stereo not drawn),10,-5,·,40,3,-4,101,
O=C1NC(=O)/C(=C\c2ccc(Br)o2)S1,11,34,·,90*,24,6,94,
COc1cccc(CNC(=O)CSc2nc(=O)n(Cc3ccncc3)c3c2CCC3)c1,-4,·,·,1,·,·,·,
O=C(c1ccccc1)c1ccc(OCC(O)CNCc2ccc(Cl)cc2)cc1 (stereo not drawn),-8,4,·,0,1,·,·,
Nc1nnc(CC(=O)N/N=C/c2ccc(-c3ccc(F)cc3)o2)s1,-16,-1,0,0,-1,·,·,
COc1ccc(C(=O)NNC(=S)NC(=O)c2cc(-c3ccccc3)nc3ccccc23)cc1,33,5,2,0,-5,·,·,
O=C(/C=C/c1ccco1)Nc1ccc(-c2nc3ccccc3[nH]2)cc1,-40,-10,-1,49*,2,-1,124,
C[C@@H]1CN([C@H](C)CO)C(=O)CCCn2cc(nn2)CO[C@H]1CN(C)C(=O)Nc1cccc(C(F)(F)F)c1,-3,·,·,·,·,·,·,
CC1(C)CC(=O)C2=C(C1)NC(=O)NC2c1ccccc1 (stereo not drawn),11,4,1,47*,3,-2,102,
COc1ccc2c3c(cccc13)OC2=O,0,-4,·,4,2,·,·,
O=C(c1ccco1)N1CCN(Cc2nc3cc(Cl)ccc3c(=O)[nH]2)CC1,6,-8,-1,4,4,·,·,GRK2 CP2=-9;FAM quench CP2=102
Nc1nc2c(ccc3ccccc32)s1,14,·,·,0,·,·,·,GRK2 CP2=-20;FAM quench CP2=101
CCOC(=O)c1oc2c(C)c(O)ccc2c(=O)c1-c1nncn1-c1ccccc1,-3,-5,1,75*,-5,-2,102,
Cc1ccc(S(=O)(=O)Nc2cccc(C(=O)N3CCC(C(N)=O)CC3)c2)cc1,6,·,·,61*,·,3,97,
Cc1ccc(S(=O)(=O)Nc2cc(Cl)c(O)c3ncccc23)cc1,41*,18,·,55*,-4,·,·,GRK2 CP2=-30;FAM quench CP2=111
O=C(CNS(=O)(=O)c1cccc(C(F)(F)F)c1)NC1CCCCCC1,-8,·,·,0,·,·,·,
Cc1ccc(CNC(=O)/C=C/c2ccc(S(=O)(=O)NCc3ccco3)cc2)cc1,0,-3,0,0,-1,·,·,
